PubChem BioAssay (NCATS)
Several values for one entry are separate records, joined by “and”; a condition that tells them apart may be missing. Equal entries are not always repeated. Records with an inconclusive call do not appear. A call without a number means that no potency is given here. The source holds several records for some structures; these can differ, active in one and inactive in another. Activity calls are given as the source filed them. Unless noted, calls follow the shape of the dose curve; as a rule, active = well fitted curve in the direction sought with a large enough effect; inconclusive = small, poorly fitted or top-dose-only effect, or another doubt; inactive = no such curve, though single readings can be large; an effect the other way counts as inactive or inconclusive.

Legend:
[1] = molecular target: Nicotinamide N-methyltransferase (Homo sapiens) (UniProt P40261); experiment: Confirmatory Screen for Target Class Profiling of Small Molecule Inhibitors of Methyltransferases (AID 1745852); conditions: MTase-Glo luminescence, SAH detection, recombinant enzyme; measured here: NNMT max response; stronger effect = lower value
Nicotinamide N-methyltransferase (Homo sapiens), sequence (P40261 whole entry, looked up): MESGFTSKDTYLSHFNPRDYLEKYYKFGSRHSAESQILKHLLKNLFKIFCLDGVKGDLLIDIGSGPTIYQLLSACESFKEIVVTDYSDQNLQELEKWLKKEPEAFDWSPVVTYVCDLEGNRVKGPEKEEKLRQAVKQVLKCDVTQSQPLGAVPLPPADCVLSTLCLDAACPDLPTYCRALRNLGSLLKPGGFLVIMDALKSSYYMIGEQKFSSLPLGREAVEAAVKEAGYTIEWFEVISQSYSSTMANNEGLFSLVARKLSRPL

[2] = molecular target: Phenylethanolamine N-methyltransferase (Homo sapiens) (UniProt P11086); experiment: as above; conditions: MTase-Glo luminescence, SAH detection, recombinant enzyme; measured here: PNMT max response; stronger effect = lower value
Phenylethanolamine N-methyltransferase (Homo sapiens), sequence (P11086 whole entry, looked up): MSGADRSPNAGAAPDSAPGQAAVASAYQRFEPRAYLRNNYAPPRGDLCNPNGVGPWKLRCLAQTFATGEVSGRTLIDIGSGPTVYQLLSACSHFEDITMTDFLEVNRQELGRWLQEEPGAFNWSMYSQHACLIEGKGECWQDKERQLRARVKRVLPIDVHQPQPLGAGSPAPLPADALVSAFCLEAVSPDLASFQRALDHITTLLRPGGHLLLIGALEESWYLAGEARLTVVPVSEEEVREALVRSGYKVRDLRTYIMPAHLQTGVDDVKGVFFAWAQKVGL

[3] = molecular target: Glutathione peroxidase 1 (Homo sapiens) (UniProt P07203); experiment: Primary qHTS Assay for Inhibitors of Recombinant Selenoprotein Glutathione Peroxidase 1 (GPX1) (AID 1845191); conditions: recombinant GPX1, GR-coupled NADPH fluorescence, 15 min; series mostly up to 48.8 µM; also: nearly all actives have a fitted effect of over 65% in size
Glutathione peroxidase 1 (Homo sapiens), sequence (P07203 whole entry, looked up): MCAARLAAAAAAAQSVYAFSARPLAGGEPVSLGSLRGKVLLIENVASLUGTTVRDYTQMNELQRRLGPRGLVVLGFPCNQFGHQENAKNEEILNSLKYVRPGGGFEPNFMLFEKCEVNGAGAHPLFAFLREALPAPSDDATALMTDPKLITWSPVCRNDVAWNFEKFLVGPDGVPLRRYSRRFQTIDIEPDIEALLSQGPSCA
Summary of the method: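 GPX1 10 nM, GR 100 nM, GSH 1 mM, NADPH 0.5 mM, CHP 0.5 mM (final). 30-min cpd preincubation, RT. Ex340/Em450 read t=0, t=15 min.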

[4] = molecular target: Phospholipid hydroperoxide glutathione peroxidase GPX4 (Homo sapiens) (UniProt P36969); experiment: Primary qHTS Assay for Inhibitors of Recombinant Selenoprotein Glutathione Peroxidase 4 (GPX4) (AID 1845192); conditions: recombinant GPX4, GR-coupled NADPH fluorescence, 15 min; series mostly up to 50 µM; also: nearly all actives have a fitted effect of over 65% in size; also: potency is read from the fitted curve at half-maximal effect
Phospholipid hydroperoxide glutathione peroxidase GPX4 (Homo sapiens), sequence (P36969 whole entry, looked up): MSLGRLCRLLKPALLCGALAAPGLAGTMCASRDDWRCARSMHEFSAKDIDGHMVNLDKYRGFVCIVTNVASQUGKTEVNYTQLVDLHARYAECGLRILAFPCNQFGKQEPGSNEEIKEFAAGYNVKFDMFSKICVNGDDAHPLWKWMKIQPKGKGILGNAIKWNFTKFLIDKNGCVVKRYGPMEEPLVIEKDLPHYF
Summary of the method: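 qHTS, GR-coupled: GPX4 200 nM + cpd 30 min RT → GSH 1 mM, NADPH 0.5 mM, GR 100 nM → CHP 0.5 mM start; fluor 340/450 at t0 and t15 min; no-enzyme wells as control.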

[5] = molecular target: Luciferin 4-monooxygenase (Photinus pyralis) (UniProt P08659); experiment: Primary firefly luciferase (FLuc) qHTS assay for identification of artifact compounds. (AID 1845220); conditions: purified firefly luciferase, luminescence, 5 min; series mostly up to 54.1 µM; also: nearly all actives have a fitted effect of over 60% in size
Summary of the method: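 In this counter-screen for luciferase artifacts, test compounds met substrate (10 uM each luciferin and ATP) before 10 nM enzyme started the reaction. Light output was measured 5 min later.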

[6] = NCATS anti-infectives library activity on the primary C. elegans qHTS viability assay (AID 1745855; calls by dose curve); conditions: C. elegans worm area imaging, day 7; series mostly up to 41.8 µM
Summary of the method: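 Titration-based screen in worms: eggs hatched overnight in M9, L1 larvae fed TOP10 capsules in S medium with compound, incubated 21 °C for 7 days; fluorescent objects gated by size and intensity at days 0, 3 and 7.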

[7] = Primary fluorescence-based thiol-reactive (MSTI) qHTS assay for identification of artifact compounds. (AID 1845221); conditions: MSTI thiol-reactivity probe, 1 h; series mostly up to 53.8 µM; also: nearly all actives have a fitted effect of over 65% in size; also: potency is read from the fitted curve at half-maximal effect
Summary of the method: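 A multi-concentration qHTS design tested compounds against 4 uM MSTI, pH 7.4 phosphate-buffered saline. Plates were protected from light for 1 h at room temperature before imaging fluorescence.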

[8] = tested on: Nanoluciferase (engineered Oplophorus gracilirostris luciferase); experiment: Primary Nanoluciferase (NLuc) qHTS assay for identification of artifact compounds. (AID 1845222); conditions: NLuc-conditioned medium, Nano-Glo luminescence, 5 min; series mostly up to 54.1 µM;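 also: NLuc secreted into diluted conditioned medium of S16 cells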
Summary of the method: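 Using secreted nanoluciferase in S16 culture medium (0.22 um filtered, 1:55 dilution), compounds were preincubated 15 min at RT. Signal was generated with Nano-Glo reagent (1:100) over 5 min.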

[9] = NCATS anti-infectives library activity on HEK293 viability as a counter-qHTS vs the C. elegans viability qHTS (AID 1745854); conditions: HEK293 viability counter-screen; series mostly up to 41.8 µM;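 also: HEK293 cells exposed to compounds for 24 hr before the viability read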
Summary of the method: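 Compound titrations (final up to 41.7 uM) were incubated with HEK293 cells for 24 hr at 37C under 5% CO2. Viable cells were quantified with CellTiter-Glo after 10 min at ambient temperature.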

Compound: O=C(O)c1ccc2c(c1)nc(Nc1cccc(Cl)c1)c1ccncc12
- activity [1]: -53.1%
- activity [2]: -66.6%
- Potency [3]: inactive
- Potency [4]: inactive
- Potency [5]: inactive

Compound: Cc1cc(Nc2nc(N[C@@H](C)c3ccc(F)cc3)c(C#N)cc2F)n[nH]1
- activity [1]: -35.7%
- activity [2]: -6.34%
- Potency [6]: inactive
- Potency [3]: inactive
- Potency [4]: inactive
- Potency [5]: inactive
- Potency [7]: inactive
- Potency [8]: inactive

Compound: CNC(=O)CN1CCC(Oc2cc3c(Nc4cccc(Cl)c4F)ncnc3cc2OC)CC1
- activity [1]: -23.1%
- activity [2]: -49.9%
- Potency [3]: inactive
- Potency [4]: inactive
- Potency [5]: inactive
- Potency [7]: inactive
- Potency [8]: inactive

Compound: Cc1cc(Nc2cc(N3CCN(C)CC3)nc(Sc3ccc(NC(=O)C4CC4)cc3)n2)n[nH]1
- activity [1]: -2.46%
- activity [2]: -1.21%
- Potency [3]: inactive
- Potency [4]: inactive
- Potency [5]: inactive
- Potency [7]: inactive
- Potency [8]: inactive

Compound: CC(C)[C@H](C(=O)Nc1ccc(C(=O)NO)cc1)c1ccccc1
- Potency [9]: inactive
- Potency [3]: inactive
- Potency [4]: inactive

Compound: CCn1cc(-c2ccnc3[nH]c(-c4cccc(CN(C)C)c4)cc23)c(-c2ccc(NC(=O)N(C)C)cc2)n1
- activity [1]: -7.11% and -33%
- activity [2]: -1.24% and -20%
- Potency [3]: inactive
- Potency [4]: inactive
- Potency [5]: inactive
- Potency [7]: inactive
- Potency [8]: inactive

Compound: Cc1c(CN2CCN(S(C)(=O)=O)CC2)sc2c(N3CCOCC3)nc(-c3cnc(N)nc3)nc12
- activity [1]: -17.8%
- activity [2]: -14.7%
- Potency [3]: inactive
- Potency [4]: inactive
- Potency [5]: inactive
- Potency [7]: inactive
- Potency [8]: inactive

Compound: CC[C@@H]1C(=O)N(C)c2cnc(Nc3ccc(C(=O)NC4CCN(C)CC4)cc3OC)nc2N1C1CCCC1
- activity [1]: -45.4%
- activity [2]: -31.6%
- Potency [3]: inactive
- Potency [4]: inactive

Compound: Nc1cccc(-c2cc3c(Oc4cccc(O)c4)ncnc3[nH]2)c1
- activity [1]: -47.2%
- activity [2]: -55.3%
- Potency [3]: inactive
- Potency [4]: inactive and 14.3 µM (active)
- Potency [5]: inactive
- Potency [7]: 9.47 µM (active)
- Potency [8]: inactive
